Composite z-score and z-score data for 8 compounds are collected here from PubChem BioAssay.

Active and inactive are the calls of the source. Unless noted, the rule behind the calls is not given here.

Test [1] has as its system Wnt5a (protein binding on small-molecule microarray). Put plainly: small molecules binding Wnt5a protein – biophysical, small-molecule microarray, 635/667 nm fluorescence, primary screen (AID 1142).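 Note: fluorescence read at 667 nm with signal to noise per printed feature.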 The settings on record: 635 nm fluorescence, higher = more signal.
Test [2] is described as follows: ATP-based viability of Huh7 replicon cells – cell-based, CellTiter-Glo luminescence, basal, 48 h, cytotoxicity control for HCV replication inhibitor project, primary screen (AID 1143).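 Note: Huh7 hepatoma cells carrying a hepatitis C replication reporter with no stimulus; test concentration not given here.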 The settings on record: higher = more signal, called active from +8 up or from −8 down. For orientation: In antiviral work, replicon cells carry a viral genome segment that copies itself.

A short description of test [3]: Pseudomonas biofilm growth suppression – PAO1 strain, BacTiter-Glo luminescence, LB-PBS, primary screen (AID 1144). Particulars: P. aeruginosa PAO1 biofilm, 12 h, higher = more signal.
Test [4] is described as follows: basal CRE-LacZ reporter activity in PC12 – cell-based, unstimulated, primary screen (AID 1145). Particulars: no forskolin, luminescence, 4.5 h, higher = more signal, called active from +8 up or from −8 down.
Test [5] in a line: forskolin-driven CRE-LacZ activity in PC12 – cell-based, CRE-LacZ reporter, forskolin-stimulated, primary screen (AID 1146).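 Note: PC12 cells with 6xCRE LacZ reporter stimulated by forskolin 10 µM; beta-galactosidase reporter signal reflecting CREB driven transcription.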 Particulars: luminescence, 4.5 h, higher = more signal, called active from +8 up or from −8 down.
Test [6] deals with Streptavidin (Streptomyces avidinii) (UniProt P22629). The test can be described thus: compounds binding control protein streptavidin – biophysical, small-molecule microarray, 635/667 nm fluorescence, artefact control for SMM compound annotation, primary screen (AID 1147).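 Note: signal reflects streptavidin binding to arrayed compounds as a control protein.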 Particulars: higher = more signal.
Test [7] in a line: probe aInhba binding on compound microarray – biochemical, small-molecule microarray, 635/667 nm fluorescence, primary screen (AID 1148).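 Note: score merges 667nm spot fluorescence with signal-to-noise for antibody binding to printed compounds.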 The settings on record: higher = more signal.
Test [8] addresses Torsin-1A (Homo sapiens) (UniProt O14656). Put plainly: TOR1A wild-type binding on microarray – cell lysate, small-molecule microarray, lysate, 635/667 nm, primary screen (AID 1149). Particulars: COS7 hTOR1A-WT lysate, 635 nm fluorescence, higher = more signal.
For test [9] the target is unchanged. Put plainly: torsin A mutant lysate binding on microarrays – cell lysate, small-molecule microarray, COS7 lysate, 635/667 nm fluorescence, primary screen (AID 1150).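 Note: score pools 667 nm emission and signal to noise measuring lysate protein binding.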 The settings on record: COS7 hTOR1A mutant lysate, 635 nm fluorescence, higher = more signal.
For test [10], the system named is Sonic hedgehog protein (Shh). The test can be described thus: Sonic hedgehog microarray binding compounds – biochemical, small-molecule microarray, 635/667 nm fluorescence, primary screen (AID 1151).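 Note: Shh protein binding to compounds spotted on small-molecule microarray slides; score combines spot fluorescence intensity with signal-to-noise across triplicate slides.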 Particulars: 635 nm fluorescence, higher = more signal.
The nature of test [11]: optical density shifts of acrAB sulA E. coli – strain DRC41, OD650, 48 h, E. coli filamentation inducer project, primary screen (AID 1152).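 Note: E. coli MC1000 strain DRC41 lacking acrAB efflux pump and sulA.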 Particulars: higher = more signal, called active from +8 up or from −8 down.
A short description of test [12]: probe aLefty1 binding on compound microarray – biochemical, small-molecule microarray, 635/667 nm fluorescence, primary screen (AID 1153).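 Note: score merges spot fluorescence with signal-to-noise ratio from the scanned slide images.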 The settings on record: higher = more signal.
The nature of test [13]: plasmodial surface anion channel blockers, osmotic lysis – cell-based, P. falciparum Indochina, OD700, 1 h, primary screen (AID 1154). The settings on record: P. falciparum Indochina infected RBC osmotic lysis, higher = more signal, called active from +8 up or from −8 down.
Test [14] in a line: plasmodial surface anion channel blockers, osmotic lysis – cell-based, P. falciparum Indochina, OD700, 2 h, primary screen (AID 1155).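 Note: lysis reports solute entry through the parasite surface anion channel PSAC.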 Particulars: P. falciparum Indochina infected erythrocytes, higher = more signal, called active from +8 up or from −8 down.
Test [15] can be described thus: changes in parasitized red cell lysis, either direction – P. falciparum Indochina, OD700, 3 h, PSAC antagonist project, primary screen (AID 1156). Particulars: P. falciparum-infected erythrocytes, osmotic lysis, higher = more signal, called active from +8 up or from −8 down.
Test [16] is described as follows: plasmodial surface anion channel blockers, osmotic lysis – cell-based, P. falciparum Indochina, OD700, 18 h, primary screen (AID 1157). Particulars: P. falciparum Indochina infected erythrocytes, osmotic lysis OD700, 18 h; higher = more signal, called active from +8 up or from −8 down.
Test [17] is described as follows: S6 kinase pathway phospho-S6 level changes – cell-based, A549, cytoblot, luminescence, serum-stimulated, primary screen (AID 1158).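 Note: serum-stimulated A549 lung adenocarcinoma cells; signal is phosphorylated S6 detected by cytoblot immunostaining with HRP secondary.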 Particulars: 5 h, higher = more signal.
The target in test [18] is NADPH oxidase 2 (Homo sapiens) (UniProt P04839). Put plainly: compounds shifting NOX2 Amplex Red fluorescence – cell-based, HEK293-NOX2, PMA-stimulated, NOX inhibitor project, primary screen (AID 1159). Note: test concentration not given here. Particulars: 45 min, higher = more signal, called active from +8 up or from −8 down.
Test [19] deals with NADPH oxidase 4 (Homo sapiens) (UniProt Q9NPH5). The test can be described thus: compounds shifting NOX4 Amplex Red fluorescence – cell-based, HEK293-NOX4, tetracycline-induced, NOX inhibitor project, primary screen (AID 1160). The settings on record: HEK293-NOX4, Amplex Red H2O2 fluorescence, 45 min; higher = more signal, called active from +8 up or from −8 down.
For test [20], the target named is NADPH oxidase 5 (Homo sapiens) (UniProt Q96PH1). The test can be described thus: compounds shifting NOX5 Amplex Red fluorescence – cell-based, HEK293-NOX5, NOX inhibitor project, primary screen (AID 1161). The settings on record: HEK293-NOX5, ionomycin, 45 min, higher = more signal.
NADPH oxidase 5 (Homo sapiens), sequence (Q96PH1 whole entry, looked up): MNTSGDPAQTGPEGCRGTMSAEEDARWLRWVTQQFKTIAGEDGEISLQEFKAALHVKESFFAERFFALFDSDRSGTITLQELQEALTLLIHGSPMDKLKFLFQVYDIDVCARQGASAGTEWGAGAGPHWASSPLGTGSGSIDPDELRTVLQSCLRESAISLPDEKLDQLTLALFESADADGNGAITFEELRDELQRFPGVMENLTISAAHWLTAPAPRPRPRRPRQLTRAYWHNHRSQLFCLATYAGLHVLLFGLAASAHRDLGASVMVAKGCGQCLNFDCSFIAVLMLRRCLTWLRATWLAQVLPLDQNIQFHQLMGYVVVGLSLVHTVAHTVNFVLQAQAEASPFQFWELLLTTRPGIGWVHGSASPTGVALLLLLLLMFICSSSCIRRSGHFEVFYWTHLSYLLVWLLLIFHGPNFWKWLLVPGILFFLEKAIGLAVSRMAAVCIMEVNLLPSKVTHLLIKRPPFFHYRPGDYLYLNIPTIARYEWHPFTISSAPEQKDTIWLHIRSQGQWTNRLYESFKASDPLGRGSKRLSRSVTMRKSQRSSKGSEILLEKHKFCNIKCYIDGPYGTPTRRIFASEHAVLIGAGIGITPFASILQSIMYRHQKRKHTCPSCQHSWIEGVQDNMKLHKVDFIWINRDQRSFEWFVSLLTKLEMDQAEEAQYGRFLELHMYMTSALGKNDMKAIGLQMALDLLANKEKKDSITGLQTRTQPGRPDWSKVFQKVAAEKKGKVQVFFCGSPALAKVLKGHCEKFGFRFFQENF

NADPH oxidase 4 (Homo sapiens), sequence (Q9NPH5 whole entry, looked up): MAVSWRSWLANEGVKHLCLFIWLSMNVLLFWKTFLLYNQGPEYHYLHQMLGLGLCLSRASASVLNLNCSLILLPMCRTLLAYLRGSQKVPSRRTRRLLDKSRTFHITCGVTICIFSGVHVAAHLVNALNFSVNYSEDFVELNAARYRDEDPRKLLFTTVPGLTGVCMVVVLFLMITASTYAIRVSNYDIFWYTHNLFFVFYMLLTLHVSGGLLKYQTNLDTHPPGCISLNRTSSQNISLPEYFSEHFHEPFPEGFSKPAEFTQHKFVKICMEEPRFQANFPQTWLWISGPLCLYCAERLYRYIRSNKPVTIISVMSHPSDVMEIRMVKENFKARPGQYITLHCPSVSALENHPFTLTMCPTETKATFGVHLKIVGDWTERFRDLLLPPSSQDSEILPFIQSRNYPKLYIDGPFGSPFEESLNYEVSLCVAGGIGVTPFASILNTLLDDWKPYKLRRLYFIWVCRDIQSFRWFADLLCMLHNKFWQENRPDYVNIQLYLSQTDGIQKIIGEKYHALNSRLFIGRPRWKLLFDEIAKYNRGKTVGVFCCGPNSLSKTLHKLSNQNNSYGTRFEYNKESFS
NADPH oxidase 2 (Homo sapiens), sequence (P04839 whole entry, looked up): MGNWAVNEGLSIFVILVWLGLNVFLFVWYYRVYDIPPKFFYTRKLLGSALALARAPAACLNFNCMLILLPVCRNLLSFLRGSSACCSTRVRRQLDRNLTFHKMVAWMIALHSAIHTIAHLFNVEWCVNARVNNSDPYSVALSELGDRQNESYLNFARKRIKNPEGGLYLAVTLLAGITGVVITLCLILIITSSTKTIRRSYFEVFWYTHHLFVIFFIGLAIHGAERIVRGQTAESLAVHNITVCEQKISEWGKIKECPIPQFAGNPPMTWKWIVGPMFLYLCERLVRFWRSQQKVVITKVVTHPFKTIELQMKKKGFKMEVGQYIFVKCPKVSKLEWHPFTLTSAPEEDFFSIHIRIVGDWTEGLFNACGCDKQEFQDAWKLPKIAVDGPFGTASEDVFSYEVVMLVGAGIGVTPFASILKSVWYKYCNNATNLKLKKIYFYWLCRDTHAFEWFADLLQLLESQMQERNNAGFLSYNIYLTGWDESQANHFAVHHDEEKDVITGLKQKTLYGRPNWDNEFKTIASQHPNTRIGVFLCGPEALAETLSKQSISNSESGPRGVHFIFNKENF
Streptavidin (Streptomyces avidinii), sequence (P22629 whole entry, looked up): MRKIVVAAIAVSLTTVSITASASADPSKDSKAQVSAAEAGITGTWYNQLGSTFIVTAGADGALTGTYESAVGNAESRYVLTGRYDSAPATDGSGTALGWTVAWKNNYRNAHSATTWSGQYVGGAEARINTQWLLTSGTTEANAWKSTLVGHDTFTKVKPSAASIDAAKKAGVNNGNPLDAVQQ
Torsin-1A (Homo sapiens), sequence (O14656 whole entry, looked up): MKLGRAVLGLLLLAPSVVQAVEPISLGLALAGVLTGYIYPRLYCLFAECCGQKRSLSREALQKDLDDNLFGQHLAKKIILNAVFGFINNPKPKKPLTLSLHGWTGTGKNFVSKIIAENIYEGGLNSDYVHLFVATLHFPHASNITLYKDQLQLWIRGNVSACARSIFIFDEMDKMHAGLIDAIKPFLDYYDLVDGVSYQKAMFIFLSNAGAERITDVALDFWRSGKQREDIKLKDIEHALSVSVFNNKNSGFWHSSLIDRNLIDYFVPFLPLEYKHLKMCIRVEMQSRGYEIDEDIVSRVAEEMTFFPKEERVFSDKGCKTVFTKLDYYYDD

With `CCCC#C[Si](O[C@H](CC)c1cn(Cc2cccc(Cl)c2)nn1)(C(C)C)C(C)C`, the composite z-score in test [1] was found to be 0.227; in test [6] it was 0.379; in test [7] it was 0.192; in test [8], 0.882; in test [9], 0.244; in test [10], 0.773. The compound also came in with a composite z-score in test [12] of 0.171. Also, the z-score in test [2] was -1 (inactive); in test [3] it was -0.618 (inactive); in test [4], -0.505 (inactive); in [5] it was -0.558 (inactive); in [11], 1.68 (inactive); in test [13] it was 0.131 (inactive). Also, the z-score was 0.659 (inactive) in test [14]; -0.871 (inactive) in test [15]; 0.283 (inactive) in test [16]; -0.131 in test [17]; 0.041 (inactive) in [18]; 0.076 (inactive) in test [19]. For the same compound, the z-score in test [20] worked out at 0.842.
For `C=C(COC)/C(=C/C[C@H](OC(C)=O)c1ccc(CO)o1)c1cc(C(=O)OC)ccc1OC`, the composite z-score in test [1] was 0.122; in test [6], -0.427; in test [7] it was -0.154; in test [8], -0.156; in test [9], 0.647; in test [10], 0.756. The same compound gave a composite z-score in test [12] of -0.193. For the same compound, the z-score is -3.08 (inactive) in test [2]; -0.261 (inactive) in [3]; 1.78 (inactive) in test [4]; 1.71 (inactive) in test [5]; 0.506 (inactive) in [11]; 1.25 (inactive) in test [13]. For the same compound, the z-score is -2.29 (inactive) in test [14]; 0.672 (inactive) in test [15]; -2.07 (inactive) in test [16]; 0.873 in test [17]; -1.85 (inactive) in [18]; -1.92 (inactive) in test [19]. Besides, the z-score in test [20] is -1.14.
On to `NC(=O)N1C(=O)C2C(C1=O)C1C=C(c3ccc(CO)cc3)C2C(c2cccs2)N1Cc1cccc(OC(F)(F)F)c1` (stereo not given), for which the composite z-score is 0.24 in [1]; 0.514 in [6]; 0.29 in [7]; 0.635 in [8]; 0.522 in test [9]; 0.235 in test [10]. The composite z-score in [12] was determined as 0.424. Besides, the z-score in [2] is -3.63 (inactive); in test [3], 0.945 (inactive); in test [4], 1.08 (inactive); in [5] it was -1.58 (inactive); in [11], -3.19 (inactive); in [13] it was 3.08 (inactive). Further, the z-score was -0.687 (inactive) in test [14]; 0.195 (inactive) in test [15]; -1.98 (inactive) in [16]; 2.65 in test [17]; -1.02 (inactive) in test [18]; -1.22 (inactive) in test [19]. In addition, the z-score in test [20] was -1.25.
With `O=C1NC(=O)C2C1C=CC(C(O)c1cc(C(F)(F)F)cc(C(F)(F)F)c1)N2Nc1ccccn1` (stereo not given), the composite z-score in [1] is -0.102; in test [6], 0.0086; in test [7], -0.0059; in [8] it was -0.138; in [9], 0.237; in test [10], 0.87. Besides, the composite z-score in test [12] is 0.127. Also, the z-score in [2] was 0.804 (inactive); in test [3], -0.162 (inactive); in test [4] it was 0.0501 (inactive); in [5] it was 0.403 (inactive); in [11], -1.87 (inactive); in [13], 0.499 (inactive). Besides, the z-score in test [14] is 0.701 (inactive); in [15], -0.0477 (inactive); in [16] it was 0.827 (inactive); in test [17], -0.822; in test [18], -1.17 (inactive); in [19] it was -1.72 (inactive). In addition, in test [20], the z-score was -2.4.
As for `O=C1c2ccccc2[C@](Cc2ccccc2I)(C(=O)NCCN2CCOCC2)[C@H](c2ccc(CO)cc2)N1C1CCCCC1`, the composite z-score in [1] is 0.379; in test [6], 0.934; in test [7] it was 0.216; in test [8], 0.873; in test [9] it was 0.469; in [10], 1.52. Besides, the composite z-score in test [12] worked out at 0.373. Moreover, the z-score in [2] was -3.69 (inactive); in [3], 0.155 (inactive); in test [4] it was -0.168 (inactive); in test [5] it was -0.0922 (inactive); in [11], 0.0237 (inactive); in [13] it was 3.66 (inactive). In addition, the z-score in test [14] was 0.814 (inactive); in test [15], 0.664 (inactive); in test [16] it was 0.5 (inactive); in [17] it was -0.164; in test [18] it was 0.155 (inactive); in test [19], 0.784 (inactive). The z-score in test [20] was 0.958.
`O=C1C2C=CC(C(O)CCc3ccccc3)N(Nc3ccccc3F)C2C(=O)N1c1ccccc1` (stereo not given): the composite z-score stood at 0.43 in test [1]; 0.787 in test [6]; 0.131 in test [7]; 0.204 in [8]; 0.538 in test [9]; 0.366 in test [10]. This compound also had a composite z-score in test [12] of -0.322. The z-score in [2] was -0.381 (inactive); in test [3], -0.315 (inactive); in [4], -0.331 (inactive); in test [5], 0.654 (inactive); in test [11], -0.383 (inactive); in test [13], 1.87 (inactive). Besides, the z-score in test [14] is 1.15 (inactive); in [15] it was 0.517 (inactive); in test [16], 0.807 (inactive); in test [17] it was -0.638; in test [18] it was 0.236 (inactive); in test [19], -0.452 (inactive). The z-score in test [20] is -0.449.
Regarding `COc1cccc(-c2cccc(=O)o2)c1`, the composite z-score in [1] is 0.595; in [6], 0.438; in test [7] it was 0.177; in test [8] it was 0.0114; in test [9], 0.698; in test [10] it was -0.207. The composite z-score in [12] is 0.565. Besides, the z-score in test [2] was 0.064 (inactive); in [3], 0.77 (inactive); in [4], -0.228 (inactive); in [5], -0.977 (inactive); in test [11] it was 0.0997 (inactive); in test [13], 10.4 (active). For the same compound, the z-score in test [14] is 1.6 (inactive); in test [15], -0.685 (inactive); in test [16], 0.611 (inactive); in [17], -0.684; in test [18], 0.705 (inactive); in test [19] it was -1.15 (inactive). The z-score in test [20] is -1.47.
Take `COC(=O)[C@@]1(Cc2ccccc2)[C@H]2c3cc(C(=O)N(C)C)n(Cc4ccsc4Br)c3C[C@H]2CN1C(=O)c1ccccc1`: the composite z-score in test [1] is 0.211; in [6], 1.09; in test [7], 0.0737; in [8] it was 0.856; in [9], 0.508; in test [10], -1.21. The same compound gave a composite z-score in [12] of 1.04. The z-score in test [2] was -3.35 (inactive); in test [3], -0.166 (inactive); in test [4] it was 0.58 (inactive); in [5], 0.751 (inactive); in [11], -0.775 (inactive); in [13], 6.57 (inactive). Besides, the z-score in [14] was 1.07 (inactive); in test [15], 0.923 (inactive); in [16], 1.25 (inactive); in [17] it was -0.259; in test [18], -0.111 (inactive); in test [19] it was 0.106 (inactive). For the same compound, the z-score in test [20] was 0.723.
